Assay outcomes deposited in PubChem BioAssay by National Center for Advancing Translational Sciences (NCATS).
ELG1 genotox = genotoxicity induction in ELG1-luciferase HEK293T cells; hit rate 1.3% among 330,000; Potency, µM (top dose mostly 46 µM), most hits filed as activators; HEK293T ELG1-luciferase reporter, luminescence, 16 h; further: nearly all actives have a fitted effect of over 60% in size
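Reporter readout depends on ELG1 protein level, which increases with genetic stress. After 16 hr compound exposure at 37 °C, luciferase activity was quantified using ONE-Glo.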
p53 reactivation = re-activators of mutant p53. Potency, µM (highest dose often 92.2 µM), actives largely listed as activators. hit rate 0.063% among 320,000. H1299 p53-A138V BP100-luciferase reporter, luminescence, 24 h; further: nearly all actives have a fitted effect of over 45% in size
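p53-null H1299 cells stably carrying temperature-sensitive p53-A138V and a BP100-luciferase reporter were pinned with compounds (4-point, 1:5 series) and held 24 hrs at 37 deg C. Luminescence was read 10 min after detection reagent.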
FLuc counter = firefly luciferase modulation, counter-screen for miR-21 project. Potency, µM (doses to about 57.5 µM), usual class: inhibitors. purified FLuc, Km substrates, luminescence inhibition. hit rate 6.9% among 360,000; further: nearly all actives have a fitted effect of over 55% in size
Target sequence (P08659 whole entry, looked up): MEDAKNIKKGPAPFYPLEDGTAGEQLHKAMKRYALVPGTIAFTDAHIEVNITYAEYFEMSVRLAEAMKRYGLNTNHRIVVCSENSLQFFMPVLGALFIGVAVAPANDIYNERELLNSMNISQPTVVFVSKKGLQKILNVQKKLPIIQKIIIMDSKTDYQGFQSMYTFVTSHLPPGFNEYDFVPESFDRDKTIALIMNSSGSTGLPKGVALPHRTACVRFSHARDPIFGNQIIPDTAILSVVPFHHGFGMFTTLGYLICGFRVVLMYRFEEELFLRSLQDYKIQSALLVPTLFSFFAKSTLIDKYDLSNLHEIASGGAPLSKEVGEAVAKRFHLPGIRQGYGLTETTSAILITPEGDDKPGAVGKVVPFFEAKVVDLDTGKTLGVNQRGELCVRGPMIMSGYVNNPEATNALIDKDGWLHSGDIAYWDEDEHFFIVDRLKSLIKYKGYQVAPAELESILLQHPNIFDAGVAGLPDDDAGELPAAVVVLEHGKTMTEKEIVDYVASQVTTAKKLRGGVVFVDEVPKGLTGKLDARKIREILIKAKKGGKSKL
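Purified P. pyralis luciferase (10nM final) with 10uM D-luciferin and 10uM ATP (Km levels) in 50mM Tris acetate pH 7.5, 10mM Mg acetate, 0.01% Tween-20, 0.05% BSA; qHTS 6-point titration, ~60 µM downward; luminescence read.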
NPC1 promoter act = activates the NPC1 promoter; Huh7 NPC1 promoter luciferase reporter, 24 h; Potency, µM (top dose mostly 9.22 µM), most hits filed as activators; hit rate 2.4% among 320,000; further: nearly all actives have a fitted effect of over 60% in size
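Huh7 reporter cells (NPC1 promoter driving luciferase) are dosed with compound for 24 h at 37 °C, 5% CO2; luciferase detection reagent is then added and luminescence measured after 10 min at ambient temperature.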
Rab9 promoter act = Rab9 promoter activation; Huh7 Rab9 promoter-luciferase reporter, luminescence, 24 h; Potency, µM (doses to about 9.22 µM), hits mostly activators; hit rate 2.8% among 320,000; further: nearly all actives have a fitted effect of over 60% in size
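Rab9 promoter-driven luciferase in stably transfected Huh7 cells; 1500 cells/well rested 2 h, exposed to compound in DMSO for 24 h at 37 °C, 5% CO2. Luminescence read 10 min after adding luciferase reagent at ambient temperature.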
SMN2 splice enh = SMN2 splice variant enhancement; HEK293 SMN2-luciferase splicing reporter, luminescence, 30-36 h; Potency, µM (titrated, usually from 46.1 µM), actives largely listed as activators; hit rate 2.8% among 210,000; AID 1458; further: nearly all actives have a fitted effect of over 55% in size
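qHTS luciferase splicing reporter: luminescence rises when SMN2 exon 7 is included in transfected HEK293 cells. Compound exposure lasted 30-36 h at 37C, with 4.5 mM final sodium butyrate as control, followed by a ONE-Glo read.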
Numbers stand for hits; – = inactive; ? = inconclusive; · = not tested or not shown; [ ] = dose if it differs, or a comment. Sampled rows, rich in hits. Any-hit rate of the full collection: about 7.4%. The call rests on the fitted dose curve; in most records, active means well fitted curve in the direction sought with a large enough effect; inconclusive means small, poorly fitted or top-dose-only effect, or another doubt; inactive means no such curve, though single readings can be large; an effect the other way counts as inactive or inconclusive.

SMILES	ELG1 genotox	p53 reactivation	FLuc counter	NPC1 promoter act	Rab9 promoter act	SMN2 splice enh
O=C(Nc1ccc(Oc2cccnc2)cc1)c1ccccc1Cl	–	–	?	–	–	·
Cc1nn(C)c(C(=O)Nc2cccc(CN3CCOCC3)c2)c1Br	–	–	–	–	–	–
COc1ccc(-n2ccnc(NCc3cccs3)c2=O)cc1	·	·	–	·	·	·
COc1ccc(Nc2cccc(Cl)c2)c(C(=O)O)c1	–	–	–	–	–	?
CCOC(=O)c1cccc(NC(=O)N2CCC(CN3CCCCCC3)CC2)c1	·	·	–	·	·	·
O=C(CS(=O)(=O)c1cccc2nsnc12)Nc1ccc(F)cc1	·	·	–	·	·	·
CN1C(=O)Cc2cc(S(=O)(=O)CCC(=O)N3CCN(c4cccc(Cl)c4)CC3)ccc21	·	·	–	·	·	·
Cc1ccc(C)c(N2CCN(C(=O)CN3CCSc4ccc(S(=O)(=O)N(C)C)cc43)CC2)c1	·	·	–	·	·	·
Cc1ccc(NC(=O)CN2C(=O)S/C(=C/c3ccc(-c4cc(C(=O)O)ccc4C)o3)C2=O)cc1C	–	–	?	–	–	–
Cc1cc(C)n(CCNC(=O)c2cc(COc3ccc(F)cc3Cl)on2)n1	–	–	?	–	–	·
Cc1ccc(Nc2c3c(nc4ccccc24)CCC3)cc1F	·	·	–	·	·	–
CN1C(=O)/C(=N/OC(=O)c2ccccc2)c2ccccc21	–	–	7.57µM	–	–	–
Cc1cccc(-c2ocnc2C(=O)Nc2ccccc2NC(=O)c2ccccn2)c1	–	–	13µM	–	–	·
N#Cc1cccc(NC(=O)N2CCC3(CC2)CCN(C(=O)c2csnn2)CC3)c1	·	·	·	·	·	–
CCN(CC)C(=O)C1CCCc2c1[nH]c1ccc(Cl)cc21 (stereo not given)	–	–	–	–	–	3.5µM
N/C(=N\OC(=O)c1cc([N+](=O)[O-])ccc1Cl)c1ccccn1	–	–	24µM	–	–	·
Cc1ccc(NC(=O)CN(C)C(=O)c2cc(-c3ccco3)nc3ccccc23)cc1	–	–	24µM	–	–	·
Cc1ccc(Nc2nc(N)nc(CC#N)n2)cc1	18.4µM	?	10.7µM	?	?	17.8µM
CC(C)n1c(/N=C/c2c[nH]c3ccccc23)nc2ccccc21	–	–	2.7µM	–	–	–
O=C(NCCCl)Nc1ccccc1OCCOc1ccccc1NC(=O)NCCCl	–	–	–	–	–	·
S=C=Nc1cccc(NC(=S)NCCCCNC(=S)Nc2cccc(N=C=S)c2)c1	·	·	·	·	·	–
Cc1nn(-c2ccccc2)c(Cl)c1/C=N/NC(=O)c1ccc(NS(=O)(=O)c2cccs2)cc1	?	–	0.85µM	?	?	13µM
CCCCOc1ccc(C(=O)N/C(=C/C=C/c2ccccc2)C(=O)O)cc1	–	–	15µM	–	–	–
COc1ccc(C2CC(c3ccccc3)=NN2c2ccc(S(N)(=O)=O)cc2)cc1 (stereo not given)	–	–	9.5µM	–	–	·
COc1cccc(-c2nnc(SCc3nc4ccccc4s3)n2C)c1	–	–	?	–	–	–
SMILES	ELG1 genotox	p53 reactivation	FLuc counter	NPC1 promoter act	Rab9 promoter act	SMN2 splice enh
O=C(COC(=O)c1cc(Cl)ccc1O)NCCNC(=O)COC(=O)c1cc(Cl)ccc1O	–	–	–	–	–	·
COc1ccc(-c2c(C)nn(-c3ccccc3)c2N)cc1	?	–	21.3µM	?	?	?
Cc1ccc(CN2CCC(CNc3ncnc4onc(-c5ccc(Cl)cc5)c34)CC2)cc1	·	·	–	·	·	·
CSc1ccccc1NC(=O)CN(C)CC(=O)c1c(C)[nH]c2ccccc12	–	–	–	–	–	·
CCN1C(=S)SC(=O)C1=C1C=C(C)N(Cc2ccco2)C(C)=C1	2.6µM	?	3.4µM	1.4µM	0.63µM	?
COc1cccc(C(=O)NOCc2ccccc2)c1OC	?	?	27µM	?	?	·
COc1cc(OC)cc(C(=O)NC(C)CNc2ccc(Cl)cc2[N+](=O)[O-])c1 (stereo not given)	–	–	–	–	–	·
CCCn1c(C)cc(C(=O)COC(=O)c2ccc[nH]c2=O)c1C	?	?	2.7µM	?	1.3µM	·
CC1Cc2ccccc2N1C(=O)/C=C/c1cccc(F)c1 (stereo not given)	?	–	6µM	2.2µM	1.8µM	11µM
Cc1cc2c(OCC(CNC(C)(C)C)OC(=O)c3ccccc3)cccc2[nH]1 (stereo not given)	·	·	·	·	·	–
CCC(C)C(NC(=O)c1ccc(Cl)cc1Cl)C(=O)O (stereo not given)	–	–	19µM	–	–	–
CCN(C[C@H]1N[C@@](C)(C(=O)OC)[C@H]2C(=O)N(C)C(=O)[C@@H]12)C(=O)c1ccc(C(C)(C)C)cc1	–	–	·	·	·	·
Cn1ccnc1SCc1cn2cc(Br)ccc2n1	?	–	3.8µM	0.32µM	0.56µM	?
Cc1cccc(NC(=O)Cn2ncc3c4ccccc4n(Cc4ccccc4)c3c2=O)c1C	·	·	–	·	·	–
Cc1nc(NC(=O)/C=C/c2ccco2)sc1C	?	?	?	–	–	11.2µM
O=C(O)/C=C\C(=O)NNC(=O)c1cc(-c2ccccc2)n[nH]1	–	–	11µM	–	–	·
O=C(OCC(=O)N1CCCc2ccccc21)c1ccccc1[N+](=O)[O-]	?	?	15µM	?	?	·
COc1ccc(C(=O)OCC#CCSc2nnc(-c3cccc4ccccc34)o2)cc1	–	–	–	–	–	·
O=C(COC(=O)C1CCN(S(=O)(=O)c2cccs2)CC1)Nc1ccccc1	–	–	–	–	–	–
COc1ccc(NCC(=O)N/N=C(\C)c2cc3ccccc3o2)cc1	–	–	16.9µM	–	–	–
O=C(Nc1cccnc1)c1cc(F)c(F)cc1Cl	–	–	–	–	–	–
O=C(Nc1cccc(C(=O)Nc2ccc(S(=O)(=O)O)c3cc(S(=O)(=O)O)cc(S(=O)(=O)O)c23)c1)Nc1cccc(C(=O)Nc2ccc(S(=O)(=O)O)c3cc(S(=O)(=O)O)cc(S(=O)(=O)O)c23)c1	·	·	·	–	–	–
CCc1nnc(NC(=O)c2ccc(OC)cc2)s1	–	–	4.78µM	0.708µM	0.316µM	3.16µM
CC(C#N)Sc1nnc(-c2ccccc2F)n1C1CC1 (stereo not given)	–	–	–	–	–	·
Cc1ccccc1N1C(=O)c2ccccc2NC1c1ccncc1 (stereo not given)	–	–	–	–	–	–
SMILES	ELG1 genotox	p53 reactivation	FLuc counter	NPC1 promoter act	Rab9 promoter act	SMN2 splice enh
c1ccc(Nc2nc(-c3ccncc3)cs2)cc1	–	?	?	–	–	?
Cc1cccc(N2CCN(C(=O)c3c(C)oc4nc(C)nc(N5CCCC5)c34)CC2C)c1 (stereo not given)	·	·	–	·	·	·
CCCn1c(C)cc(C(=O)CSc2nc3ccccc3c(=O)n2Cc2ccco2)c1C	?	25.1µM	5.36µM	3.16µM	3.55µM	?
c1ccc(-c2csc(Nc3cccnc3)n2)nc1	?	?	19µM	?	?	?
Nc1cc(-c2ccc(Br)cc2)nc2cc(-c3ccccc3)nn12	–	–	?	–	–	–
NC(=O)c1ccsc1NC(=O)COC(=O)/C=C/c1ccccc1	–	–	10.7µM	–	–	·
COc1ccc(C(=O)/C=C/c2cn(CC(O)CN3CCOCC3)c3ccccc23)cc1 (stereo not given)	–	–	15µM	–	–	–
CCCN[C@@H](C)C(=O)Nc1ccccc1C	·	·	·	·	·	–
O=C(COC(=O)c1cc(Br)ccc1O)NNC(=O)c1cccs1	–	–	–	–	–	·
